# In PubChem BioAssay (NCI):
# This is part of a sample that, as a whole, favours compounds with a hit. Of some 83,000 tested, about 20% had one in any assay.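 Values shown are percent growth following 48 h exposure of cells in 96-well plates to a single concentration of compound; below 10 was considered active.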 Active and inactive are the calls of the source.
# Tested on: HL-60(TB) leukemia
# Assay: NCI-60 one-dose screen, 48 h (100 = growth as untreated, 0 = no growth, -100 = all killed)
# Settings: 10 µM unless noted
row,SMILES,growth
1,Cc1ccc(NC(=O)c2sc3nc(C)c(C(=O)c4ccccc4)cc3c2N)cc1,84.2% (inactive)
2,C=C1CCC2C(C)(CO)C(O)CCC2(C)C1C/C=C1/C(=O)OCC1O/C=C/c1ccccc1 (stereo not given),7.31% (active)
3,CCCCCCCCn1ccc2cc(NC(=O)CN3CCN(c4nc(C)cc(N5CCCCC5)n4)CC3)ccc21,71% (inactive)
4,COc1ccc(C2C(c3nn[nH]n3)=C(N)Oc3c2ccc2ccccc32)cc1 (stereo not given),31.9% (inactive)
5,COS(=O)(=O)c1ccc(Br)cc1,122% (inactive)
6,COc1ccc(C(O)c2cc3c(N)c(C(=O)Nc4cccc5ccccc45)sc3nc2C)cc1 (stereo not given),-1.39% (active)
7,O=[N+]([O-])c1ccc(O)c2ncccc12,-4.85% (active)
8,Nc1nc(NC2CC2)cc(-c2cccc(Cl)c2Cl)n1,32.6% (inactive)
9,CCOC(=O)/C(O)=C(\C=N\C(=S)Nc1ccc(Cl)c(Cl)c1)C(=O)OCC,83.6% (inactive)
10,Cn1c(=O)c2c(c3ccccc31)OC(N)=C(C#N)C21C(=O)c2ccccc2C1=O,98.1% (inactive)
11,COc1ccc(/C=C/C(=O)c2ccc(NC(=O)CSc3nnc(-c4cc(OC)c(OC)c(OC)c4)o3)cc2)cc1,-53.4% (active)
12,Cc1c2c(cc[n+]1Cc1ccccc1)c1ccc(OCc3ccccc3)cc1n2Cc1ccccc1,-54.1% (active)
13,COc1cccc(-c2nc3sccn3c2-c2ccnc(NCCN3CCCN(C)S3(=O)=O)n2)c1,105% (inactive)
14,O=C1/C=C/[C@@H](O)[C@@H]2C[C@@H](O)C[C@H]2/C=C/CCC[C@H](CO)O1,-25.4% (active)
15,CCN(CC)CCNC(=O)c1ccc(-c2nc3ccc4[nH]ncc4c3c3c2CCCC3)cc1,67.9% (inactive)
16,Nc1nc2ccc(CNc3ccc(C(=O)NC(CC(=O)O)C(=O)O)cc3)cc2c(=O)[nH]1 (stereo not given),4.48% (active)
17,COc1ccc(/C=C/C=C\C(=O)c2ccc(-n3ccnc3)cc2)cc1,66.9% (inactive)
18,C=CC1=C(C(=O)O)N2C(=O)[C@@H](NC(=O)/C(=N\O)c3csc(N)n3)[C@H]2SC1 (stereo in doubt),118% (inactive)
19,CCOC(=O)c1c(C)nn(CC(O)c2ccccc2)c1NC(=O)Nc1cccc(F)c1 (stereo not given),107% (inactive)
20,CS(=O)(=O)OC1CC(n2ccc(=O)[nH]c2=O)OC1COC(c1ccccc1)(c1ccccc1)c1ccccc1 (stereo not given),97.6% (inactive)

row,SMILES,growth
1,COC(=O)[C@]12CC[C@@H](C)[C@H](C)[C@@H]1C1=CC[C@@H]3[C@@]4(C)C(C=O)=C[C@@](C)(COC(C)=O)[C@@H]4C(=O)C[C@@]3(C)[C@]1(C)CC2,29.8% (inactive)
2,CC(C)(C)OC(=O)CN1CCc2c(sc3ncnc(N/N=C/c4cccc5ccccc45)c23)C1,-9.67% (active)
3,COc1ccc(-c2cc3c(OC)c(OC)c(OC)cc3oc2=O)cc1,36.5% (inactive)
4,COc1ccc(C(=O)/C=C/c2cccnc2Nc2cc(OC)c(OC)c(OC)c2)cc1,-23.2% (active)
5,CCCCCCC/C=N/NC(=O)c1ccc(-n2cc(-c3ccccc3)nn2)cc1,95.2% (inactive)
6,CCCCCn1c(=N)n(CC(O)COc2cccc(C)c2)c2ccccc21 (stereo not given),2.51% (active)
7,Cn1cc(-c2ccc3cc(-c4ccc(CC(=O)Nc5cc(C(C)(C)C)on5)cc4)cnc3c2)cn1,-14.3% (active)
8,Cc1cc(N2CCCC2)nc(N(CCCNc2ccnc3cc(Cl)ccc23)Cc2ccccn2)n1,23.4% (inactive)
9,CCCCOc1nc2ccc(C)cc2cc1/C=C/C(=O)/C=C(O)/C=C/c1cc2cc(C)ccc2nc1OCCCC,99% (inactive)
10,CC(C)CCOC(=O)c1ccccc1,101% (inactive)
11,COc1ccc(Cn2c(Br)c3c(c2-c2cc(OC)c(OC)c(OC)c2)CCc2sc(NC(=O)c4ccc(OC)cc4)nc2-3)cc1,56.4% (inactive)
12,C[C@@H]1C[C@H]2C(=O)O[C@@H](C)[C@H](NC(=O)[C@H](Cc3cc(F)cc(F)c3)NC(=O)Nc3ccc(Cl)cc3F)C(=O)N3C[C@H](O)C[C@H]3C(=O)N3CCN(C)C[C@H]3C(=O)N[C@@H](C)C(=O)N2C1,30.1% (inactive)
13,COc1ccc(/C(=C2/O[C@@H]([C@H]3COC(C)(C)O3)[C@H]3OC(C)(C)O[C@@H]23)c2cc(OC)c(OC)c(OC)c2)cc1O,-0.369% (active)
14,COC(=O)[C@H](C)NC(=O)[C@@H]1CCCN1C(=O)CNC(=O)[C@H](C)N,104% (inactive)
15,CCC(=O)N1C/C(=C/c2ccc(OC)cc2)C(=O)/C(=C/c2ccc(OC)cc2)C1,25.1% (inactive)
16,COc1cc(/C=C/C(=O)c2cccnc2Nc2ccc(F)cc2)cc(OC)c1OC,5.42% (active)
17,Cc1cccc[n+]1C1c2ccccc2-c2ccccc21,92% (inactive)
18,CCCCCCC(=O)C(C)C,101% (inactive)
19,CC1CCCN(CCCCCOc2ccc3oc4ccc(Cl)cc4c(=O)c3c2)C1 (stereo not given),48.6% (inactive)
20,C[C@@H]1O[C@@H](O[C@@H]2C[C@H](c3ccc4c(c3O)C(=O)C3=C(C4=O)[C@@]4(O)C(=O)C[C@](C)(O)C[C@@]4(O)C=C3)O[C@H](C)[C@H]2O)CC[C@@H]1O[C@H]1C[C@@H](O)[C@H](O)[C@@H](C)O1,99.4% (inactive)
